From PubChem BioAssay (NCI)
Compounds without any hit were thinned out: in the full panel of roughly 83,000, 20% have a hit.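 Cell lines were cultured in 96-well plates, exposed to a single compound concentration, and assessed for percent growth 48 hours later.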 Active and inactive are the calls of the source. How the source made its calls: active means growth percent below 10; inactive means the rest.

Tests used:
Assay in all cases: NCI-60 one-dose screen, 48 h (100 = growth as untreated, 0 = no growth, -100 = all killed)
Settings in all cases: 10 µM unless noted
NCI-H23 lung = tested on: NCI-H23 lung
NCI-H226 lung = tested on: NCI-H226 lung
NCI-H322M lung = tested on: NCI-H322M lung
HOP-62 NSCLC = tested on: HOP-62 NSCLC
NCI-H460 lung = tested on: NCI-H460 lung
HOP-92 NSCLC = tested on: HOP-92 NSCLC
NCI-H522 lung = tested on: NCI-H522 lung
A549/ATCC NSCLC = tested on: A549/ATCC NSCLC
786-0 renal = tested on: 786-0 renal
COLO 205 colon = tested on: COLO 205 colon

Measured: growth

Fc1cc(Nc2ccc3c(OCCCN4CCOCC4)cccc3n2)ccc1Cl
inactive: NCI-H23 lung 61.1% | NCI-H226 lung 68.8% | NCI-H322M lung 45.3% | HOP-62 NSCLC 39.2% | NCI-H460 lung 21.1% | HOP-92 NSCLC 27.3% | A549/ATCC NSCLC 25.7%
active: NCI-H522 lung -15.5% | 786-0 renal 1.04% | COLO 205 colon -50.2%

Nn1c(=O)c(=O)[nH]c2c(cnn2-c2ccccc2)c1=O
inactive: NCI-H23 lung 108% | NCI-H226 lung 94.2% | NCI-H322M lung 108% | HOP-62 NSCLC 86.2% | NCI-H460 lung 117% | HOP-92 NSCLC 106% | NCI-H522 lung 96.2% | A549/ATCC NSCLC 101% | 786-0 renal 103% | COLO 205 colon 121%

C=C(CNCCc1ccc(O)cc1)[C@@H]1CC[C@]2(CO)CC[C@]3(C)[C@H](CC[C@@H]4[C@@]5(C)CCC(=O)C(C)(C)[C@@H]5CC[C@]43C)[C@@H]12
active: NCI-H460 lung -48.8% | COLO 205 colon -55.6%
inactive: NCI-H23 lung 65.7% | NCI-H226 lung 93.1% | NCI-H322M lung 63.2% | HOP-62 NSCLC 84.4% | HOP-92 NSCLC 35.1% | NCI-H522 lung 29.2% | A549/ATCC NSCLC 26.7% | 786-0 renal 44.7%

CC[C@]12C=CCN3CC[C@@]4(c5ccc(OC)cc5N(C)[C@H]4[C@@](O)(C(=O)OC)[C@@H]1OC(=O)CCC[P+](c1ccccc1)(c1ccccc1)c1ccccc1)[C@@H]32
inactive: NCI-H226 lung 14% | NCI-H322M lung 35.6% | A549/ATCC NSCLC 13.4% | 786-0 renal 20.6%
active: NCI-H23 lung -8.66% | HOP-62 NSCLC 2.56% | NCI-H460 lung 6.11% | HOP-92 NSCLC -40% | NCI-H522 lung -35.4% | COLO 205 colon -87.9%

CN(CCCNC(=O)CCOCCOCCOCCNC(=O)Cc1ccc2ccc3cccc4ccc1c2c34)CCCNc1cc(-c2ccc3ccccc3c2)nc2ccccc12
active: NCI-H23 lung -82.9% | NCI-H226 lung -47.1% | NCI-H322M lung -88.4% | HOP-62 NSCLC -90.4% | NCI-H460 lung -82.6% | HOP-92 NSCLC -88.2% | NCI-H522 lung -59% | A549/ATCC NSCLC -33.9% | 786-0 renal -85.6% | COLO 205 colon -87.7%

O=C(Cc1ccccc1)Nc1cccc(N=Cc2ccccc2O)c1
inactive: NCI-H23 lung 107% | NCI-H226 lung 104% | NCI-H322M lung 108% | HOP-62 NSCLC 115% | NCI-H460 lung 107% | HOP-92 NSCLC 88.1% | NCI-H522 lung 91.1% | A549/ATCC NSCLC 99.3% | 786-0 renal 104% | COLO 205 colon 111%

C=C1CC[C@@H]2[C@](C)(COC(C)=O)[C@H](OC(C)=O)CC[C@@]2(C)[C@@H]1CC(Nc1ccc(S(=O)(=O)NC(C)=O)cc1)C1=CCOC1=O (stereo not given in full)
inactive: NCI-H322M lung 35.3% | HOP-62 NSCLC 82% | HOP-92 NSCLC 21% | A549/ATCC NSCLC 27.9%
active: NCI-H23 lung 7.36% | NCI-H226 lung -52.3% | NCI-H460 lung 5.29% | NCI-H522 lung -63.2% | 786-0 renal -66% | COLO 205 colon -32.7%

C=C1C(=O)O[C@H]2[C@H]1CC/C(COC(=O)CSCSCC(=O)OC/C1=C/CC[C@@]3(C)O[C@H]3[C@H]3OC(=O)C(=C)[C@@H]3CC1)=C\CC[C@@]1(C)O[C@@H]21
active: NCI-H226 lung -7.99% | HOP-92 NSCLC -13.3% | NCI-H522 lung -77.8% | 786-0 renal -6.8% | COLO 205 colon -65.5%
inactive: NCI-H23 lung 24.6% | NCI-H322M lung 79.1% | HOP-62 NSCLC 82.7% | NCI-H460 lung 13.6% | A549/ATCC NSCLC 72.1%

CCCCNc1nnc2n(Cc3ccccc3)c(=O)c3c4c(sc3n12)CCCC4
inactive: NCI-H23 lung 45.5% | NCI-H226 lung 50.8% | NCI-H322M lung 69.2% | HOP-62 NSCLC 44.5% | NCI-H460 lung 22.7% | HOP-92 NSCLC 53.2% | NCI-H522 lung 33.2% | A549/ATCC NSCLC 37.8% | 786-0 renal 47.6% | COLO 205 colon 61.1%

CO[C@H]1CC(=O)n2c3ccccc3c3c4c(c5c6ccccc6n1c5c32)C(=O)NC4=O
inactive: NCI-H23 lung 63.3% | NCI-H226 lung 52.1% | NCI-H322M lung 63.5% | HOP-62 NSCLC 54.4% | NCI-H460 lung 29.1% | HOP-92 NSCLC 86.1% | NCI-H522 lung 58.9% | A549/ATCC NSCLC 57% | 786-0 renal 97.4% | COLO 205 colon 42%

CC(C)N1C(=O)/C(=c2\sc3n(c2=O)C2C(NN=3)N(C)C(=O)N2C)c2ccccc21 (stereo not given)
inactive: NCI-H23 lung 74.6% | NCI-H226 lung 83% | NCI-H322M lung 91.6% | HOP-62 NSCLC 74.7% | NCI-H460 lung 62.2% | HOP-92 NSCLC 42.9% | NCI-H522 lung 33.9% | A549/ATCC NSCLC 50.8% | 786-0 renal 62.7% | COLO 205 colon 91.1%

COc1ccc(/C=C2\COc3ccc(O)cc3C2=O)cc1
inactive: NCI-H23 lung 109% | NCI-H226 lung 104% | NCI-H322M lung 100% | HOP-62 NSCLC 103% | NCI-H460 lung 104% | HOP-92 NSCLC 110% | NCI-H522 lung 37.7% | A549/ATCC NSCLC 97.8% | 786-0 renal 92.2% | COLO 205 colon 110%

COC(=O)CC[C@@H]1O[C@@H](c2ccc(F)cc2)[C@@H](O)[C@H]1O
inactive: NCI-H23 lung 103% | NCI-H226 lung 101% | NCI-H322M lung 106% | HOP-62 NSCLC 104% | NCI-H460 lung 109% | HOP-92 NSCLC 93.9% | NCI-H522 lung 99.7% | A549/ATCC NSCLC 112% | 786-0 renal 105% | COLO 205 colon 110%

N#Cc1cccc(C2C3=C(COC3=O)N(CCO)c3cc4c(cc32)CCC4)c1 (stereo not given)
inactive: NCI-H23 lung 23.3% | NCI-H226 lung 28.4% | NCI-H322M lung 34.2% | HOP-62 NSCLC 26.3% | HOP-92 NSCLC 43% | A549/ATCC NSCLC 12.3% | 786-0 renal 24%
active: NCI-H460 lung 3.78% | NCI-H522 lung -3.91% | COLO 205 colon -26.1%

O=C1/C(=C/c2ccccn2)NC(=S)N1c1ccccc1Cl
inactive: NCI-H23 lung 56.4% | NCI-H226 lung 78.3% | NCI-H322M lung 66.7% | HOP-62 NSCLC 38.9% | NCI-H460 lung 31.2% | HOP-92 NSCLC 102% | NCI-H522 lung 58.1% | A549/ATCC NSCLC 51% | 786-0 renal 31.8% | COLO 205 colon 66.4%

CCOC(=O)c1c(C)nc2c(c1N)/C(=C/c1ccc(OC)cc1)C(=O)N2Cc1ccccc1
inactive: NCI-H23 lung 59.2% | NCI-H226 lung 86.1% | NCI-H322M lung 74.9% | HOP-62 NSCLC 58.1% | NCI-H460 lung 41.1% | HOP-92 NSCLC 45% | NCI-H522 lung 66.3% | A549/ATCC NSCLC 63.4% | 786-0 renal 64.4% | COLO 205 colon 73.7%

O=[N+]([O-])c1cc(NS(=O)(=O)c2ccccc2)ccc1NS(=O)(=O)c1ccccc1
inactive: NCI-H23 lung 112% | NCI-H226 lung 104% | NCI-H322M lung 135% | HOP-62 NSCLC 110% | NCI-H460 lung 93.3% | HOP-92 NSCLC 97.8% | NCI-H522 lung 80.9% | A549/ATCC NSCLC 97.9% | 786-0 renal 102% | COLO 205 colon 109%

O=S1(=O)C=C(c2ccccc2)C(c2ccccc2)=C1
inactive: NCI-H23 lung 60.1% | NCI-H226 lung 44.7% | NCI-H322M lung 90.8% | HOP-62 NSCLC 54.3% | NCI-H460 lung 36.5% | A549/ATCC NSCLC 70.9%
active: HOP-92 NSCLC -1.68% | NCI-H522 lung -70.7% | 786-0 renal 3.9% | COLO 205 colon -88.5%

NNCCc1ccc(NC(=O)CCCc2ccc(C(=O)Nc3ccccc3N)cc2)cc1
inactive: NCI-H23 lung 76.5% | NCI-H226 lung 74.3% | NCI-H322M lung 87% | HOP-62 NSCLC 69.6% | NCI-H460 lung 66.3% | HOP-92 NSCLC 31.2% | NCI-H522 lung 13.1% | A549/ATCC NSCLC 85.4% | 786-0 renal 81.6% | COLO 205 colon 75.6%

N#Cc1c(Nc2ccc(N3CCOCC3)cc2)nc(SCC(=O)c2ccc(Br)cc2)nc1-c1ccccc1
inactive: NCI-H23 lung 98% | NCI-H226 lung 108% | NCI-H322M lung 97.7% | HOP-62 NSCLC 92.6% | NCI-H460 lung 114% | HOP-92 NSCLC 99.7% | NCI-H522 lung 96.2% | A549/ATCC NSCLC 97.3% | 786-0 renal 101% | COLO 205 colon 107%

[2H]C([2H])([2H])Oc1ccc(F)cc1/C=C/C(=O)/C=C(/C=C/c1cc(F)ccc1OC([2H])([2H])[2H])OB(F)F
inactive: NCI-H23 lung 76.6% | NCI-H226 lung 109% | NCI-H322M lung 108% | HOP-62 NSCLC 97.8% | NCI-H460 lung 95.5% | HOP-92 NSCLC 99.7% | NCI-H522 lung 18.9% | A549/ATCC NSCLC 90.8% | 786-0 renal 86.3% | COLO 205 colon 57.6%

CCN(CC)c1ccc(/C=N/NC(=O)Cc2ccc(Nc3ccnc(C(F)(F)F)c3)cc2)c(O)c1
active: NCI-H460 lung 8.96% | 786-0 renal 1.44%
inactive: NCI-H23 lung 19.1% | NCI-H226 lung 19.4% | NCI-H322M lung 25.9% | HOP-62 NSCLC 24.5% | HOP-92 NSCLC 54.1% | NCI-H522 lung 33.9% | A549/ATCC NSCLC 23.4% | COLO 205 colon 64.9%

Cc1cccc(Oc2ccc(Nc3ncnc4ccc(NC(=O)CN5CCN(C)CC5)cc34)cc2Cl)c1
inactive: NCI-H23 lung 69.6% | NCI-H226 lung 85.2% | NCI-H322M lung 15.1% | HOP-62 NSCLC 60% | HOP-92 NSCLC 43.1% | A549/ATCC NSCLC 28.4%
active: NCI-H460 lung 2.18% | NCI-H522 lung 0.619% | 786-0 renal -40.7% | COLO 205 colon -43.4%

COc1cccc(CNc2c3ccccc3nc3ccccc23)c1
inactive: NCI-H23 lung 37.3% | NCI-H226 lung 48.1% | NCI-H322M lung 44% | HOP-62 NSCLC 46.5% | NCI-H460 lung 10% | HOP-92 NSCLC 25.5% | NCI-H522 lung 61.7% | A549/ATCC NSCLC 30.2% | 786-0 renal 37.3%
active: COLO 205 colon 9.63%

O=C(NNC(=O)c1ccc(NC(=O)c2ccccn2)cc1)Nc1ccc2ccccc2c1
inactive: NCI-H23 lung 96.5% | NCI-H226 lung 103% | NCI-H322M lung 103% | HOP-62 NSCLC 115% | NCI-H460 lung 110% | HOP-92 NSCLC 108% | NCI-H522 lung 105% | A549/ATCC NSCLC 108% | 786-0 renal 111% | COLO 205 colon 130%

CC1(C)CC2=C3C=C[C@@H]4[C@@]5(C)CCC(=O)C(C)(C)[C@@H]5CC[C@@]4(C)[C@]3(C)CC[C@@]2(C(=O)O)C[C@H]1O
active: HOP-92 NSCLC -7.2%
inactive: NCI-H23 lung 23.2% | NCI-H226 lung 25.5% | NCI-H322M lung 26.6% | HOP-62 NSCLC 30.1% | NCI-H460 lung 18% | NCI-H522 lung 26.4% | A549/ATCC NSCLC 26.3% | 786-0 renal 17.2% | COLO 205 colon 29.2%
